Screening data (PubChem BioAssay)
TDP1 cell CPT – qHTS for Inhibitors of human tyrosyl-DNA phosphodiesterase 1 (TDP1): qHTS in cells in presence of CPT; chicken DT40 Tdp1-/-;hTDP1 cells + 20 nM CPT, ATP luminescence, 48 h; Potency, µM (top dose mostly 46.2 µM), for the others: at the top dose activity change, negative = growth inhibition, usual class: inhibitors; hit rate 12% among 420,000; AID 686979, 2013; also: potency is read from the fitted curve at half-maximal effect; % is scaled to controls: 0 for no effect and ±100 for the full control effect; nearly all actives have a fitted effect of over 55% in size
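Chicken DT40 Tdp1-/- cells complemented with human TDP1, 400 cells/well, exposed to compounds plus 20 nM camptothecin for at least 48 h at 37 C; viability read as ATP content by CellTiter-Glo luminescence.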
IL-1B inflam inh – qHTS for Inhibitors of Inflammasome Signaling: IL-1-beta AlphaLISA Primary Screen; hit rate 4.7% among 360,000; activity change, % at 57.5 µM; THP-1 LPS/ATP IL-1B secretion, AlphaLISA, 16 h; hits give low values; AID 743279, 2014; in the data active = activity change below about -50%; inconclusive = mostly about -30% to -49%; also: % is scaled to controls: 0 for no effect and ±100 for the full control effect
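Secreted IL-1B measured by AlphaLISA bead assay after 16 h compound exposure of THP-1 cells; compounds (final up to 57.5 uM) added 1 h before LPS (250 ng/mL) and ATP (1.25 mM) stimulation; lower signal means less secretion.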
HepG2 viability – qHTS for Inhibitors of TGF-b: Cytotox Counterscreen; Potency, µM (series often up to 46.1 µM), for the others: at the highest dose activity change, negative = cytotoxicity, most hits filed as cytotoxic; hit rate 0.76% among 410,000; HepG2 CAGA-GFP viability, ATP luminescence, 18 h; also: potency is read from the fitted curve at half-maximal effect
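HepG2 CAGA-GFP cells (1000/well, DMEM with 1% FBS) received compound, then TGF-beta at 500 pg/mL final, and were incubated 18 hours at 37 degrees C. Viability was read by CellTiter-Glo luminescence. Media-only wells were set as complete cell-killing and DMSO as no toxicity.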
TDP1 block – qHTS Assay for Inhibitors of Tyrosyl-DNA Phosphodiesterase (TDP1); Potency, µM (highest dose often 130 µM), for inactives: top-dose activity change, negative = inhibition, most hits filed as inhibitors; hit rate 0.28% among 350,000; recombinant TDP1, AlphaScreen DNA substrate cleavage; also: potency is read from the fitted curve at half-maximal effect; % is scaled to controls: 0 for no effect and ±100 for the full control effect; nearly all actives have a fitted effect of over 40% in size
Target sequence (Q9NUW8 whole entry, looked up): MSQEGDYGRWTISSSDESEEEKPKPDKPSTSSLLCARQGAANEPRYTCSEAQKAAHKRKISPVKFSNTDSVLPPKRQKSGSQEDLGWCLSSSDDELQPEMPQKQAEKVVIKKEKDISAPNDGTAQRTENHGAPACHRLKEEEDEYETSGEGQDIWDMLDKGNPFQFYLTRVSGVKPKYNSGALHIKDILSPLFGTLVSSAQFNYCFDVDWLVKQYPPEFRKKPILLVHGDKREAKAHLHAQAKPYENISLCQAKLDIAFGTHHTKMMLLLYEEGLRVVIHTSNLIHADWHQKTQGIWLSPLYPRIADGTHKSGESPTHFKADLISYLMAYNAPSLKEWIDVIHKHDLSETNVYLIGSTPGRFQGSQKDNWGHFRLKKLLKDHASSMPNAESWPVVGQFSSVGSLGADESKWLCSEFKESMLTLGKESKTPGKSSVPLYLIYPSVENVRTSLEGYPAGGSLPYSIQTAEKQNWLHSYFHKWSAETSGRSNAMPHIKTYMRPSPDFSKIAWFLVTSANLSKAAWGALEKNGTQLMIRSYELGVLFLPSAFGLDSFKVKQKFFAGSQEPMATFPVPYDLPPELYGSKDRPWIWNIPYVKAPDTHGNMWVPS
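Steps: enzyme plus compound, 15 min RT; add biotin/phosphotyrosine-FITC oligonucleotide (15 nM final), react 5 min; add donor/acceptor beads (10 ug/ml final), 10 min; read AlphaScreen. Tdp1 at 1 nM final.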
TDP1 cell noCPT – qHTS for Inhibitors of human tyrosyl-DNA phosphodiesterase 1 (TDP1): qHTS in cells in absence of CPT; DT40 Tdp1-/- hTDP1 cells, no CPT, ATP luminescence, 48 h; hit rate 15% among 420,000; Potency, µM (highest dose often 46.2 µM), for inactives: at the top dose activity change, negative = growth inhibition, hits mostly inhibitors; also: potency is read from the fitted curve at half-maximal effect; % is scaled to controls: 0 for no effect and ±100 for the full control effect; nearly all actives have a fitted effect of over 55% in size
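Growth of hTDP1-complemented DT40 Tdp1-knockout cells is measured by ATP luminescence after at least 48 hr compound exposure at 37 °C, with DMSO substituting for the 20 nM CPT used in the parallel screen.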
TGFb inhibitor – qHTS for Inhibitors of TGF-b. HepG2 CAGA-GFP TGF-b/SMAD3 reporter, GFP fluorescence, 18 h; TGF-beta stimulated, 500 pg/mL final. Potency, µM (titrated, usually from 46.1 µM), inactives show at the highest dose activity, negative = inhibition, most hits filed as inhibitors. hit rate 1.2% among 410,000. AID 588855, 2011; also: potency is read from the fitted curve at half-maximal effect; % is scaled to controls: 0 for no effect and ±100 for the full control effect; nearly all actives have a fitted effect of over 65% in size
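Smad-responsive CAGA-GFP expression was quantified in HEPG2 cells exposed to compounds and 500 pg/mL final TGF-beta for 18 h at 37 degrees C; unstimulated wells defined full inhibition.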
An asterisk follows results filed as active; ? = inconclusive; . = no result given; [ ] = another dose, or the depositor's remark. The list is not random: actives were taken first. Their share in the collection is about 19%. Unless noted, calls follow the shape of the dose curve; as a rule, active = well fitted curve in the direction sought with a large enough effect; inconclusive = small, poorly fitted or top-dose-only effect, or another doubt; inactive = no such curve, though single readings can be large; an effect the other way counts as inactive or inconclusive.

SMILES	TDP1 cell CPT	IL-1B inflam inh	HepG2 viability	TDP1 block	TDP1 cell noCPT	TGFb inhibitor
CCC(CC)C(=O)N1c2ccccc2C(C)(c2ccccc2)CC1(C)C (centres undefined)	18.4µM*	.	-21.8%	-1.0%[2.28 µM]	23.1µM*	?
CCc1ccc(N2C=C(C(=O)OC)C(c3ccc(OC)cc3)C(C#N)=C2N)cc1 (centres undefined)	?	-24.9	.	.	-82.1%	.
Cc1ccc2c(C)[nH]c(=O)cc2c1	7.31µM*	33.6	-9.0%	-5.7%	7.31µM*	-6.5%
O=C(Nc1ccccc1)N1CC2(CCN(C(=O)c3cnccn3)CC2)C1	2.7%	.	.	.	0.8%	.
COC(=O)C1=CN(c2ccc(OC)cc2OC)C(N)=C(C#N)C1c1ccccc1F (centres undefined)	0.82µM*	64.0	.	.	0.581µM*	.
COC(=O)C1=CN(c2ccc(N3CCOCC3)cc2)C(N)=C(C#N)C1c1ccccc1 (centres undefined)	?	-2.9	.	.	18.4µM*	.
Cc1ccc(OCc2nc(C#N)c(NCCc3ccccc3)o2)cc1	?	.	-28.2%	5.3%	?	22.4µM*
COc1ccc(CNc2nn3c(-c4cccc(C(=O)N(C)C)c4)cnc3s2)cc1	23.1µM*	?	-37.6%	.	18.4µM*	?
CCCS(=O)(=O)c1ccc(COC(=O)Cc2ccc([N+](=O)[O-])cc2)cc1	?	-7.1	-0.4%	.	?	8.9%
COc1ccc(CC(=O)Nc2c(C(=O)N3CCN(c4ncccn4)CC3)oc3ccccc23)cc1	-1.2%	-16.8	7.2%	3.1%	-19.5%	6.9%
Cc1ccc(C)c2c(C)ccnc12	-14.8%	.	8.2%	.	-4.4%	-0.8%
COCCCNC(=O)C1CCN(c2nc3ccc(C)cc3[nH]2)CC1	-16.4%	.	2.2%	2.7%	-14.3%	20.2%
Cc1ccc(Nc2nc3c(c(=O)[nH]2)CCCC3)cc1	?	46.4	4.4%	2.2%[56.1 µM]	?	-8.8%
CC(C)(C)c1ccc(Oc2ccc(NC(=O)c3ccco3)cn2)cc1	1.84µM*	-11.8	-59.5%	0.0%	1.64µM*	11.2µM*
COc1ccc2nc(SCC(=O)N3CCCCCC3)c(C#N)cc2c1	?	?	-2.6%	0.0%	16.4µM*	-14.3%
Cc1ccc2nc(-c3ccccc3)c(Cc3cccc(Cl)c3)n2c1	20.6µM*	-5.3	-49.9%	.	18.4µM*	14.1µM*
COc1cc(C(=O)O[C@H]2C/C(C)=C/CC/C(C)=C/[C@@H](O)C2C(C)C)ccc1O (some centres undefined)	.	.	.	9.5%	.	.
COc1cccc(CN2CC(O)=C(c3nc(-c4ccc(Cl)cc4)cs3)C2=N)c1	-17.8%	52.8	17.8%	1.0%	9.2µM*	-5.4%
CCCc1cc(=O)oc2c3c(cc(OCC(=O)NCCN4CCOCC4)c12)OC(C)(C)CC3	?	?	-13.6%	.	?	8.0%
c1ccc2c(N3CCCCC3)nc(N3CCCCC3)nc2c1	18.4µM*	4.1	-6.6%	6.0%	?	?
Cc1ccc(-c2nc(CS(=O)(=O)CC(=O)N3CCN(c4cccc(C)c4C)CC3)c(C)o2)cc1	?	.	-13.1%	0.0%	?	?
CCCCc1c(-c2cccc(Cl)c2)ncn1CCc1ccccc1OC	8.2µM*	-57.8*	.	.	8.2µM*	.
O=C(OCc1nnc(-c2ccccc2)o1)c1cn(-c2ccccc2)nc1-c1ccccc1	?	-6.1	1.9%	1.0%	?	-13.4%
Nc1ncc(-c2ccccc2)c(-c2ccc(O)cc2O)n1	-6.9%	-92.5*	-56.0%	.	?	?
